Source: PubChem BioAssay (EPA / NIEHS)
Activity calls are given as the source filed them. Rule for the calls: active = hit-call score of the fitted dose curve at least 0.9, where 1 is the maximum; inactive = score below 0.9.

Experiments:
[1] = molecular target: CCAAT/enhancer-binding protein beta (Homo sapiens) (UniProt P17676); test: ATG_C_EBP_CIS: Attagene CIS-FACTORIAL HepG2 Assay for human CCAAT/Enhancer Binding Protein (C/EBP) beta (AID 2282927); conditions: HepG2 Attagene cis-factorial transcription factor reporter; actives raise or lower the signal
Chain of CCAAT/enhancer-binding protein beta (Homo sapiens) (P17676 whole entry, looked up): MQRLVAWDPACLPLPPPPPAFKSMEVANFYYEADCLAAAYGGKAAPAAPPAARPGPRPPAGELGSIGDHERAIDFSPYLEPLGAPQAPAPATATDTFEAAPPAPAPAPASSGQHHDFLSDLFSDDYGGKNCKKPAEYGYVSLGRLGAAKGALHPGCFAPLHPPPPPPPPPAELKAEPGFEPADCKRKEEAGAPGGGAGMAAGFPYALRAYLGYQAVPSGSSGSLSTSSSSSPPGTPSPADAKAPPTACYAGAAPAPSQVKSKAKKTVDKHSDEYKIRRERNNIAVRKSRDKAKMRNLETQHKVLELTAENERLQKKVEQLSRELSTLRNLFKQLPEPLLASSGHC
Procedure, shortened: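 Endogenous transcription factor activity in human liver HepG2 cells is inferred from induction of a CEBPB-linked reporter mRNA. Exposure lasts 24 h; activity is fitted in both directions relative to DMSO.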

[2] = ATG_CMV_CIS: Attagene CIS-FACTORIAL HepG2 Assay for human CMV (Internal Marker) (AID 2282928); conditions: HepG2 CMV promoter reporter, transcription factor profiling; actives raise or lower the signal;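 note: endpoint acts as a background internal control marker rather than a target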
Procedure, shortened: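 Reporter transcripts from transfected HepG2 cells are isolated after 24 h of chemical dosing, reverse-transcribed and amplified. Fragments labeled with 6-FAM are cut with HpaI and quantified by capillary electrophoresis; DMSO defines baseline.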

[3] = ATG_AP_1_CIS: Attagene CIS-FACTORIAL HepG2 Assay for human Activator Protein 1 (AP-1) (AID 2282931); conditions: HepG2 Attagene cis-factorial AP-1 reporter mRNA; actives raise or lower the signal
Procedure, shortened: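 Readout is reporter transcript level from endogenous transcription factor activity, quantified by RT-PCR with fluorescent primer extension and capillary electrophoresis. Transiently transfected HepG2 cells, 24 h exposure. Curves fitted both directions versus DMSO.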

[4] = ATG_AP_2_CIS: Attagene CIS-FACTORIAL HepG2 Assay for human Activator Protein 2 (AP-2) (AID 2282932); conditions: HepG2 AP-2 cis-reporter, Attagene transcription factor profiling; actives raise or lower the signal
Procedure, shortened: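 Transiently transfected HepG2 cells are exposed to chemical for 24 h. Reporter transcripts are then measured as fluorescence following RT-PCR and capillary separation, and gain- or loss-of-signal is fitted relative to DMSO.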

[5] = ATG_BRE_CIS: Attagene CIS-FACTORIAL HepG2 Assay for human Bone Morphogenetic Protein (BMP) Response Element (BRE) (AID 2282933); conditions: HepG2 BMP response element reporter, Attagene transcription factor profiling; actives raise or lower the signal
Procedure, shortened: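 Gain- or loss-of-signal was derived by bidirectional fitting against DMSO controls. The signal came from reporter mRNA, measured by RT-PCR and capillary electrophoresis, in HepG2 cells transiently carrying multiple reporter units and dosed for 24 h.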

[6] = ATG_E_Box_CIS: Attagene CIS-FACTORIAL HepG2 Assay for human Enhancer Box (E-box) (AID 2282936); conditions: HepG2 E-box cis-reporter transcription, actives raise or lower the signal
Procedure, shortened: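 Fluorescent reporter fragments separated by capillary electrophoresis gave the signal; mRNA came from HepG2 cells transfected with cis-element reporters and treated 24 h. Curves fitted bidirectionally relative to DMSO controls.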

[7] = ATG_M_61_CIS: Attagene CIS-FACTORIAL HepG2 Assay for M61 Transcription Factor (Internal Marker) (AID 2282937); conditions: HepG2 Attagene CIS-FACTORIAL M61 internal marker reporter; actives raise or lower the signal
Procedure, shortened: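 Readout is reporter mRNA by RT-PCR, fluorescent primer extension and capillary electrophoresis, with gain or loss fitted relative to DMSO. Transfected HepG2 cells carrying endogenous-TF-driven cis reporters were exposed to chemicals for 24 hours.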

[8] = ATG_EGR_CIS: Attagene CIS-FACTORIAL HepG2 Assay for human Early Growth Response 1 (EGR1) (AID 2282938); conditions: HepG2 Attagene CIS-FACTORIAL EGR reporter mRNA; actives raise or lower the signal
Procedure, shortened: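 After 24 h compound exposure, RNA from reporter-transfected HepG2 cells was reverse-transcribed, PCR-amplified, fluorescently labelled and resolved by capillary electrophoresis. EGR1 reporter transcript changes, up or down, were fitted against DMSO, reflecting endogenous transcription-factor activity.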

[9] = ATG_Ets_CIS: Attagene CIS-FACTORIAL HepG2 Assay for human Erythroblast Transformation Specific (ETS) (AID 2282941); conditions: HepG2 ETS cis-reporter transcription, actives raise or lower the signal
Procedure, shortened: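 Bidirectional fit versus DMSO of reporter mRNA signal, detected by RT-PCR and capillary electrophoresis in HepG2 cells transiently transfected with cis-element reporters and dosed 24 h.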

[10] = ATG_FoxO_CIS: Attagene CIS-FACTORIAL HepG2 Assay for human Forkhead box O (FoxO) (AID 2282943); conditions: HepG2 Attagene cis-reporter, FoxO element, mRNA; actives raise or lower the signal
Procedure, shortened: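 HepG2, transient MRTU transfection (cis element, endogenous TFs). Dose 24 h. TriZol RNA → oligo(dT) RT → PCR → 6-FAM primer extension → HpaI cut → CE. Gain/loss vs DMSO.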

[11] = ATG_GATA_CIS: Attagene CIS-FACTORIAL HepG2 Assay for human GATA Binding Protein (AID 2282944); conditions: HepG2 GATA cis-element reporter, Attagene multiplex mRNA; actives raise or lower the signal
Procedure, shortened: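 DMSO serves as negative control and baseline for bidirectional fitting of reporter mRNA changes. HepG2 cells bearing transiently transfected cis-promoter reporters were exposed 24 h; transcripts detected via RT-PCR and capillary electrophoresis.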

[12] = ATG_ISRE_CIS: Attagene CIS-FACTORIAL HepG2 Assay for human Interferon Regulatory Factor 1 (IRF1) binding to an Interferon-Stimulated Response Element (ISRE) (AID 2282948); conditions: HepG2 ISRE cis-reporter (Attagene), mRNA transcription readout; actives raise or lower the signal
Procedure, shortened: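 Uses HepG2 liver cells transfected with cis-regulated reporters and measures mRNA 24 h post-dosing through RT-PCR, primer-extension labelling and capillary electrophoresis, with DMSO as negative control.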

[13] = ATG_M_06_CIS: Attagene CIS-FACTORIAL HepG2 Assay for M06 Transcription Factor (Internal Marker) (AID 2282950); conditions: HepG2 Attagene CIS-FACTORIAL M06 internal marker reporter; actives raise or lower the signal
Procedure, shortened: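 Fluorescence-labelled RT-PCR products from cis-promoter reporter units, cut with HpaI and resolved by capillary electrophoresis, give the signal. Cells are human HepG2, dosed for 24 h. Serves as background control, fitted relative to DMSO.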

[14] = ATG_MRE_CIS: Attagene CIS-FACTORIAL HepG2 Assay for human Metal Responsive Element (MRE) (AID 2282954); conditions: HepG2 MRE cis-reporter transcription, Attagene multiplex; actives raise or lower the signal
Procedure, shortened: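 Multiplexed cis-reporter assay in human HepG2 liver cells, 24 h incubation with test chemical. Reporter transcripts measured by RT-PCR and capillary electrophoresis; values from bidirectional curve fitting versus DMSO.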

[15] = molecular target: Paired box protein Pax-6 (Homo sapiens) (UniProt P26367); test: ATG_Pax6_CIS: Attagene CIS-FACTORIAL HepG2 Assay for human Paired Box 6 (PAX6) (AID 2282956); conditions: HepG2 CIS-FACTORIAL PAX6 reporter transcription, RNA readout; actives raise or lower the signal
Chain of Paired box protein Pax-6 (Homo sapiens) (P26367 whole entry, looked up): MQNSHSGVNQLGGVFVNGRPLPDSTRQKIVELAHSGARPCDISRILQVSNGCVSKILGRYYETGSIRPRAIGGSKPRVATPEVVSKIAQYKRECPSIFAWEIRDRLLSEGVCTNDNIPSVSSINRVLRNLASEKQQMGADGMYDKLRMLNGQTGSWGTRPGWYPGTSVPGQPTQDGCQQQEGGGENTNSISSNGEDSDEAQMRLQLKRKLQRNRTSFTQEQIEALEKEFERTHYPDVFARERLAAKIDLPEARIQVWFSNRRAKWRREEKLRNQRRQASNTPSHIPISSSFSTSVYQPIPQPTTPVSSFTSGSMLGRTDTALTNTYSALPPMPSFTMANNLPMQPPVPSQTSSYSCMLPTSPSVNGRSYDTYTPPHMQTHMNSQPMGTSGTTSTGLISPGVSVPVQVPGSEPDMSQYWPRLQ
Procedure, shortened: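 DMSO-referenced bidirectional fits of reporter mRNA fluorescence; HepG2 with transient cis-promoter MRTUs, 24 h post-dose, RT-PCR plus capillary electrophoresis detection.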

[16] = molecular target: Transcription factor Sp1 (Homo sapiens) (UniProt P08047); test: ATG_Sp1_CIS: Attagene CIS-FACTORIAL HepG2 Assay for human Specificity Protein 1 (Sp1) (AID 2282961); conditions: HepG2 Sp1 cis-reporter transcription, actives raise or lower the signal
Chain of Transcription factor Sp1 (Homo sapiens) (P08047 whole entry, looked up): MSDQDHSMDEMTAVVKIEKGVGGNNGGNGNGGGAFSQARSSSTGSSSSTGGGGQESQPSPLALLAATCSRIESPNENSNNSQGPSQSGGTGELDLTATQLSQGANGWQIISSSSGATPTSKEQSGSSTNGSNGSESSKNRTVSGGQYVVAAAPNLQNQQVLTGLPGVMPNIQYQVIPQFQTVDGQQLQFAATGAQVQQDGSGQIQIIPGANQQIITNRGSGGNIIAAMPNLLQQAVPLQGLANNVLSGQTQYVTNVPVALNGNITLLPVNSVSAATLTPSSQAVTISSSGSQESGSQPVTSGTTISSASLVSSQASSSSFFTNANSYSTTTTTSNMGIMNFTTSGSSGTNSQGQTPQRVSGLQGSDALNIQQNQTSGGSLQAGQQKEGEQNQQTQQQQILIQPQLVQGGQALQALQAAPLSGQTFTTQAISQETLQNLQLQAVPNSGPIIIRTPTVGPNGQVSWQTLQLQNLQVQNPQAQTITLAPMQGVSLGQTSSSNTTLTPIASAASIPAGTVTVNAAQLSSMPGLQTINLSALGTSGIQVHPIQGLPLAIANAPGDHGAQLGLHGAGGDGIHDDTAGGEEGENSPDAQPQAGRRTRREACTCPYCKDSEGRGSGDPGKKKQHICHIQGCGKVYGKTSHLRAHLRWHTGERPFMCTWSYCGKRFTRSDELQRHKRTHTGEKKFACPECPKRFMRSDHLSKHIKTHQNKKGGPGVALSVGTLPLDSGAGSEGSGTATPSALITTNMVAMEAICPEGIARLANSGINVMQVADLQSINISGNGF
Procedure, shortened: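 Read-out is reporter transcript level, measured by RT-PCR and fluorescent capillary electrophoresis after 24 h chemical treatment. System: transiently transfected HepG2 cells reporting endogenous transcription factor activity; gain or loss fitted against DMSO baseline.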

[17] = ATG_SREBP_CIS: Attagene CIS-FACTORIAL HepG2 Assay for human Sterol Regulatory Element Binding (SREBP) (AID 2282962); conditions: HepG2 Attagene cis-factorial SREBP reporter, mRNA; actives raise or lower the signal
Procedure, shortened: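 In this cis-format assay, HepG2 liver cells express reporters controlled by promoter elements responsive to native transcription factors. Exposure lasts 24 h; reporter mRNA fluorescence from capillary electrophoresis gives the signal, fitted bidirectionally against DMSO.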

[18] = molecular target: Signal transducer and activator of transcription 3 (Homo sapiens) (UniProt P40763); test: ATG_STAT3_CIS: Attagene CIS-FACTORIAL HepG2 Assay for human Signal Transducer and Activator of Transcription 3 (STAT3) (AID 2282963); conditions: HepG2, Attagene cis-factorial STAT3 reporter transcription; actives raise or lower the signal
Chain of Signal transducer and activator of transcription 3 (Homo sapiens) (P40763 whole entry, looked up): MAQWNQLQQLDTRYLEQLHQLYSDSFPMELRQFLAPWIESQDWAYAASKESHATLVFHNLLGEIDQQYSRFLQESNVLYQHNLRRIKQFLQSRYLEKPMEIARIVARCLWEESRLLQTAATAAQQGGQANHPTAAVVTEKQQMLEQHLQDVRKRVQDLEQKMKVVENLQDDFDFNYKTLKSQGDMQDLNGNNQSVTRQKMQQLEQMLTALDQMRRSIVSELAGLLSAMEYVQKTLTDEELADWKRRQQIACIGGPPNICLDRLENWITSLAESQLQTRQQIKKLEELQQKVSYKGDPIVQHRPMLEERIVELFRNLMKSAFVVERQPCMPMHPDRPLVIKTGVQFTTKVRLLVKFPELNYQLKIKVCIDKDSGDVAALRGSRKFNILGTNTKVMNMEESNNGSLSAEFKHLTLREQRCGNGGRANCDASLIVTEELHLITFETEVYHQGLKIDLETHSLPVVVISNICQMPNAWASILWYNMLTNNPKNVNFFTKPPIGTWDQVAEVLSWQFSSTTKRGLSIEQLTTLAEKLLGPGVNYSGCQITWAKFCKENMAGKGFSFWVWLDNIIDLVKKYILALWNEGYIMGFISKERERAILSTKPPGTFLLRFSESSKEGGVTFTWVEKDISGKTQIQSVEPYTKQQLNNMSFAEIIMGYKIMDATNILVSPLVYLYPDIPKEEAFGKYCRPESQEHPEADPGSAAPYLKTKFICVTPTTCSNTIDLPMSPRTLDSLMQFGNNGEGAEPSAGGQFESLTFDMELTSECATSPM
Procedure, shortened: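 Cis-factorial format: endogenous transcription factors in HepG2 drive transfected reporter units. After 24 h treatment, reporter RNA was reverse-transcribed, amplified, FAM-labelled and HpaI-digested before CE analysis; activity scored in both directions against DMSO.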

[19] = ATG_TAL_CIS: Attagene CIS-FACTORIAL HepG2 Assay for human TAL Basal Promoter (AID 2282966); conditions: HepG2 Attagene cis-factorial TAL promoter reporter; actives raise or lower the signal;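 note: background control endpoint measuring basal TAL promoter reporter mRNA not a specific factor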
Procedure, shortened: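 Transiently transfected HepG2 (cis-regulated reporter units), 24 h treatment, mRNA read by fluorescent CE after RT-PCR; bidirectional fit, DMSO baseline.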

[20] = molecular target: X-box-binding protein 1 (Homo sapiens) (UniProt P17861); test: ATG_Xbp1_CIS: Attagene CIS-FACTORIAL HepG2 Assay for human X-box Binding Protein 1 (XBP1) (AID 2282972); conditions: HepG2 XBP1 cis-element reporter, Attagene multiplex; actives raise or lower the signal
Chain of X-box-binding protein 1 (Homo sapiens) (P17861 whole entry, looked up): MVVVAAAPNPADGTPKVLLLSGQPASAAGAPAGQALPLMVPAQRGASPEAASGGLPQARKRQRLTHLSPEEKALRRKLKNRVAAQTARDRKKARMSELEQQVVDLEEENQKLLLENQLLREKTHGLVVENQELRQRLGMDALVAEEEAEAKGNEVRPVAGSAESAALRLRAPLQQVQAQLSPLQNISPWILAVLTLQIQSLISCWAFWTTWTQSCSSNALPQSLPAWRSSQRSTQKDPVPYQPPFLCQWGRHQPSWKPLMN
Procedure, shortened: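 Changes in reporter transcript abundance, read by RT-PCR and capillary electrophoresis, reflect endogenous transcription factor activity. Transfected HepG2 cells received compound for 24 hours; DMSO defined baseline for bidirectional analysis.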

Measured: outcome

CNC[C@H](O)[C@@H](O)[C@H](O)[C@H](O)CO
inactive: all assays above

O=C1NC(=O)[C@@H]2CC=CC[C@H]12
inactive: all assays above

NC(=O)c1ccc([N+](=O)[O-])cc1Cl
inactive: all assays above

Cc1cc2nc3c(=O)[nH]c(=O)nc-3n(C[C@H](O)[C@H](O)[C@H](O)CO)c2cc1C
inactive: all assays above

C=CCOC(=O)C(=C)C
inactive: all assays above

Clc1ccc(Sc2cc(Cl)c(Cl)cc2Cl)cc1
inactive: all assays above

C=C(C)C(=O)OCCCCCC
inactive: all assays above
